The source made the active and inactive calls. Unless noted, the rule behind the calls is not given here.

Data on 13 compounds can be found in PubChem BioAssay.

Experiment [1] in a line: HepG2 liver cancer cell viability effects, profiling panel, resazurin fluorescence, 24 h, PK04 Diversity Set (AID 1172). Note: test concentration not given here. To be noted: higher = more signal. (In general: The colour change of resazurin is a common sign of viable cells or microbes.)
Experiment [2] in a line: basal S. cerevisiae growth modulation, no modifier, primary screen, OD600, strain BY4716, 24 h, basal condition (AID 1173). To be noted: OD600, 24 h, higher = more signal, called active from +8 up or from −8 down.
A short description of experiment [3]: MM1S myeloma cell viability, profiling panel, resazurin fluorescence, basal, 24 h, PK04 Diversity Set (AID 1174).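 Note: MM1S multiple myeloma cell line; test concentration not given here.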 To be noted: higher = more signal, called active from +8 up or from −8 down.
Experiment [4] deals with Dihydroorotate dehydrogenase (quinone), mitochondrial (Plasmodium falciparum (isolate 3D7)) (UniProt Q08210). Kind of experiment: PfDHODH enzyme inhibitors, primary screen, biochemical, C-terminal His tag, absorbance 600 nm (AID 1175).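 Note: recombinant parasite enzyme with a five histidine tag at its C terminus; test concentration not given here.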 As to conditions: DCIP absorbance 600 nm, higher = more signal, called active from +8 up or from −8 down.
Dihydroorotate dehydrogenase (quinone), mitochondrial (Plasmodium falciparum (isolate 3D7)), sequence (Q08210 whole entry, looked up): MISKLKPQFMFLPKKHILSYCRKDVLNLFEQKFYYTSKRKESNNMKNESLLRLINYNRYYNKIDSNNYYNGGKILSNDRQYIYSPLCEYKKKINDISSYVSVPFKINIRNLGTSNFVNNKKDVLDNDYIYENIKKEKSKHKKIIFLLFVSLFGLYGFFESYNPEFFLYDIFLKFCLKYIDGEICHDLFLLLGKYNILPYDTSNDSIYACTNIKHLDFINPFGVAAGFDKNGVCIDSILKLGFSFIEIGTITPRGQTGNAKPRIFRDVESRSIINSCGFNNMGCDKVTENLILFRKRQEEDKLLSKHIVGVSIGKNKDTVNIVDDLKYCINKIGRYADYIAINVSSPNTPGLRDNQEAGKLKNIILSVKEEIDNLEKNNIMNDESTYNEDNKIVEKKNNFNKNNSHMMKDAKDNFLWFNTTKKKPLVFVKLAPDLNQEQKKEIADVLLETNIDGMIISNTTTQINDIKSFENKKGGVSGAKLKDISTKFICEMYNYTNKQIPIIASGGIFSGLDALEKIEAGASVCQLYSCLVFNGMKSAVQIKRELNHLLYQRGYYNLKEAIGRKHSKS
A short description of experiment [5]: P. aeruginosa biofilm formation inhibitors, primary screen, strain PAO1, LB-PBS medium, absorbance 600 nm (AID 1176). Note: test concentration not given here. To be noted: P. aeruginosa PAO1 growth/biofilm, A600, 12 h; higher = more signal.
Experiment [6] can be described thus: S. cerevisiae RM11-1a growth modifiers, primary screen, strain RM11-1a, OD600, basal, 24 h (AID 1177).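 Note: cultures grown under basal conditions with no added stressor; test concentration not given here.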 To be noted: OD600, 24 h, higher = more signal, called active from +8 up or from −8 down.
Experiment [7] can be described thus: E. coli acrAB mutant growth effects, primary screen, E. coli filamentation inducers, strain DRC39, OD650, 24 h (AID 1178).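 Note: growth measured as culture turbidity by optical density at 650 nm; test concentration not given here.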 To be noted: higher = more signal, called active from +8 up or from −8 down.
A short description of experiment [8]: E. coli acrAB mutant growth effects, primary screen, E. coli filamentation inducers, strain DRC39, OD650, 48 h (AID 1179).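 Note: screen aims at cell division blockers that make cells filament.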 As to conditions: E. coli DRC39 delta-acrAB growth, higher = more signal, called active from +8 up or from −8 down.
A short description of experiment [9]: RPMI8226 myeloma cell viability, profiling panel, resazurin fluorescence, basal, 24 h, PK04 Diversity Set (AID 1180).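 Note: RPMI8826 multiple myeloma cell line at 5000 cells per well; test concentration not given here.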 To be noted: higher = more signal.
The target of experiment [10] is E3 ubiquitin-protein ligase XIAP (Homo sapiens) (UniProt P98170). The experiment can be described thus: XIAP binders, primary screen, biophysical, small-molecule microarray, fluorescence 635 nm (AID 1181).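 Note: score merges 667 nm emission and signal to noise over triplicate slides.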 To be noted: small-molecule microarray binding, higher = more signal.
E3 ubiquitin-protein ligase XIAP (Homo sapiens), sequence (P98170 whole entry, looked up): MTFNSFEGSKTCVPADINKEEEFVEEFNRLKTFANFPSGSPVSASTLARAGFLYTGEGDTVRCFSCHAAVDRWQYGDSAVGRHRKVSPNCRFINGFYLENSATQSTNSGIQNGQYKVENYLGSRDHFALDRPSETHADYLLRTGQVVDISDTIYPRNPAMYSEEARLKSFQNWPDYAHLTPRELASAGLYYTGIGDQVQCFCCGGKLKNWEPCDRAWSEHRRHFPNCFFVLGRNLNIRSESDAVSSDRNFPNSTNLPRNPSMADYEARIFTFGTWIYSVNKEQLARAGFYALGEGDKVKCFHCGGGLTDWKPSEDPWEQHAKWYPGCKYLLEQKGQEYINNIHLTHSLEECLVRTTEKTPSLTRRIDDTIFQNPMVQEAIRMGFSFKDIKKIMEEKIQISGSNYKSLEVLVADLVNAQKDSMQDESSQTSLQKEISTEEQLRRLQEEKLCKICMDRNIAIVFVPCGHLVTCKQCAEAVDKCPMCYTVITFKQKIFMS

In the case of `COc1cccc([C@H]2Oc3ccc(OC)cc3C(=NO[C@@H]3O[C@H](COC(C)=O)[C@@H](OC(C)=O)[C@H](OC(C)=O)[C@H]3OC(C)=O)[C@@H]2O)c1`, the z-score is -0.34 in [1]; 0.387 (inactive) in experiment [2]; -0.726 (inactive) in [3]; 0.347 (inactive) in experiment [5]; -1.02 (inactive) in experiment [6]; 0.416 (inactive) in experiment [7]. Further, the z-score was -0.716 (inactive) in experiment [8] and -0.158 in experiment [9]. Also, the results for the composite z-score in experiment [4] and in experiment [10] were -0.582 (inactive) and 0.02, respectively.
In the case of `CC(=O)OC[C@H]1OC(ON=CC[C@@H]2C=C[C@H](OC(C)=O)[C@@H](COC(C)=O)O2)[C@H](OC(C)=O)[C@@H](OC(C)=O)[C@@H]1OC(C)=O` (stereo not given in full), the z-score is 0.186 in experiment [1]; 0.352 (inactive) in experiment [2]; -0.919 (inactive) in experiment [3]; -0.0903 (inactive) in experiment [5]; -0.618 (inactive) in [6]; 0.938 (inactive) in experiment [7]. Moreover, the z-score in experiment [8] is 0.583 (inactive); in [9], 0.169. Moreover, the composite z-score in experiment [4] was -0.753 (inactive); in experiment [10], 0.0982.
Regarding `C#CCCCON=C1[C@H]2CCn3c(=O)n(C)c(=O)n3[C@H]2[C@H](O)[C@@H]2O[C@H]12`, the z-score is -1.33 in experiment [1]; -0.492 (inactive) in experiment [2]; -1.59 (inactive) in experiment [3]; -0.568 (inactive) in experiment [5]; 0.956 (inactive) in [6]; 0.0518 (inactive) in experiment [7]. Moreover, the z-score is 0.385 (inactive) in experiment [8] and -1.93 in experiment [9]. Also, the values for the composite z-score in [4] and in [10] were -0.511 (inactive) and -0.391, respectively.
`Cn1c(=O)n2n(c1=O)[C@H]1[C@H](O)[C@@H]3O[C@@H]3C(=NOCc3ccccc3)[C@H]1CC2`: the z-score is 0.0287 in experiment [1]; 0.0108 (inactive) in experiment [2]; -0.189 (inactive) in [3]; -0.0242 (inactive) in experiment [5]; -0.186 (inactive) in experiment [6]; -0.289 (inactive) in experiment [7]. The z-score was -0.265 (inactive) in experiment [8] and -0.336 in experiment [9]. For the same compound, the figures for the composite z-score in experiment [4] and in experiment [10] were -1.08 (inactive) and -0.222, respectively.
Turning to `CCOC(=O)NN=C1C[C@@H](O)[C@@H](O)[C@@H]2[C@@H]3C(=O)N(C(C)(C)C)C(=O)[C@@H]3CC[C@H]12`, the z-score was -1.46 in [1]; -0.962 (inactive) in experiment [2]; -0.4 (inactive) in [3]; 0.434 (inactive) in experiment [5]; 0.179 (inactive) in experiment [6]; 0.408 (inactive) in [7]. Besides, the z-score was 0.72 (inactive) in experiment [8] and -0.226 in experiment [9]. The composite z-score in experiment [4] is -0.397 (inactive); in experiment [10] it was -0.246.
For `O=C1[C@H]2[C@H]3[C@H](O)[C@H](O)CC(=NOC[C@@H](O)COCc4ccco4)[C@H]3CC[C@H]2C(=O)N1Cc1ccccc1`, the z-score was 1.57 in experiment [1]; -1.34 (inactive) in [2]; 0.737 (inactive) in experiment [3]; 0.377 (inactive) in experiment [5]; -1.36 (inactive) in [6]; -0.194 (inactive) in [7]. Also, the z-score in experiment [8] was -0.22 (inactive); in experiment [9], 1.1. Moreover, the composite z-score was -0.336 (inactive) in experiment [4] and -0.0749 in experiment [10].
Turning to `CO[C@@H]1COC(=O)CC=C[C@@H](C)[C@H](OC)COC(=O)[C@@H](C)COC(=O)CC=C[C@H]1C`, the z-score in [1] was 0.225; in [2] it was -0.621 (inactive); in experiment [3], 0.586 (inactive); in experiment [5], -0.225 (inactive); in experiment [6], 0.401 (inactive); in [7] it was 0.666 (inactive). Further, the z-score was 0.733 (inactive) in experiment [8] and 0.151 in [9]. Moreover, the composite z-score was 0.577 (inactive) in experiment [4] and -0.0264 in experiment [10].
Turning to `COc1cccc([C@H]2Oc3ccc(OC)cc3C(=NOC[C@@H](O)[C@H]3O[C@@H]4OC(C)(C)O[C@@H]4[C@H]3O)[C@@H]2O)c1`, the z-score in experiment [1] was -0.791; in [2] it was -6.98 (inactive); in experiment [3], -1.21 (inactive); in experiment [5], 0.56 (inactive); in [6], -0.0039 (inactive); in [7] it was -0.218 (inactive). The z-score in experiment [8] is 0.0308 (inactive); in experiment [9] it was -0.687. In addition, the composite z-score in experiment [4] is 0.474 (inactive); in experiment [10], 0.0865.
As to `C#CCCCON=C1[C@H]2CCn3c(=O)n(-c4ccccc4)c(=O)n3[C@H]2[C@H](O)[C@@H]2O[C@H]12`, the z-score was -0.775 in experiment [1]; -1.34 (inactive) in experiment [2]; -2.23 (inactive) in experiment [3]; 0.352 (inactive) in [5]; -1.93 (inactive) in [6]; -0.536 (inactive) in experiment [7]. In addition, the z-score was -0.231 (inactive) in experiment [8] and -1.7 in experiment [9]. The composite z-score in experiment [4] was -1.16 (inactive); in experiment [10], -0.147.
As to `COC(=O)[C@@H]1CC[C@H](C)[C@@H](c2ccc(C)cc2)N1C(=O)c1ccc(C=NOC[C@@H](C)[C@H](OCc2ccccc2)C(C)C)cc1`, the z-score in [1] is -0.625; in [2], -2.56 (inactive); in [3], -0.795 (inactive); in experiment [5] it was -1.16 (inactive); in experiment [6] it was -2.18 (inactive); in experiment [7] it was 0.413 (inactive). The results for the z-score in [8] and in experiment [9] were -1.07 (inactive) and -0.987, respectively. The composite z-score is -0.869 (inactive) in experiment [4] and -0.135 in [10].
Consider `C[C@@H](c1ccccc1)N1C(=O)[C@H]2[C@H]3[C@H](O)[C@H](O)CC(=NOCc4ccccc4)[C@H]3CC[C@H]2C1=O`, for which the z-score in experiment [1] is -0.137; in experiment [2], -0.18 (inactive); in [3] it was -1.03 (inactive); in [5] it was -0.179 (inactive); in experiment [6], 0.783 (inactive); in experiment [7], 0.273 (inactive). The z-score is 1.12 (inactive) in [8] and 0.76 in [9]. Besides, the composite z-score is -0.964 (inactive) in [4] and -0.184 in [10].
As for `CO[C@H]1COC(=O)[C@@H](Cc2ccccc2)NC(=O)[C@@H](C)COC(=O)CCC[C@@H]1C`, the z-score is 0.464 in [1]; -0.916 (inactive) in experiment [2]; 1.18 (inactive) in experiment [3]; -1.24 (inactive) in [5]; -0.726 (inactive) in [6]; 0.285 (inactive) in experiment [7]. For the same compound, the z-score was 1.39 (inactive) in [8] and 0.759 in experiment [9]. Moreover, the values for the composite z-score in [4] and in experiment [10] were -1.7 (inactive) and -0.0918, respectively.
As for `COc1cccc([C@H]2Oc3ccc(OC)cc3C(=NOC[C@@H](O)COCc3ccco3)[C@@H]2O)c1`, the z-score is -0.949 in [1]; -1.38 (inactive) in experiment [2]; -1.19 (inactive) in [3]; -0.254 (inactive) in experiment [5]; -2.29 (inactive) in experiment [6]; 0.0207 (inactive) in [7]. In addition, the results for the z-score in experiment [8] and in [9] were -0.947 (inactive) and -0.825, respectively. Further, the values for the composite z-score in experiment [4] and in [10] were -1.58 (inactive) and 0.0785, respectively.
